Measurements as given in PubChem BioAssay AID2252 (Southern Research Specialized Biocontainment Screening …, 2010).
Screen size: about 2,300 compounds; about 1,500 (65%) were called active. No rule for the calls is given here. The set was probably picked from earlier hits. Not all results are given here.

assay: PubChem AID 2252; settings: THP-1 viability, CellTiter-Glo luminescence, 72 h; min viability: minimum viability across concentrations, concentration not given here; series mostly up to 50 µM

SMILES | outcome
CCOC(=O)c1ccc(NC(=O)c2cc3c(s2)CCC3)cc1 | inactive
CCC1(CC)C(=O)NC(=O)NC1=Nc1cccc(OC)c1 | inactive
CCOc1ccc2nnnn2n1 | inactive
CCCCC(=O)Nc1ccc(F)c(Cl)c1 | inactive
Clc1ccc(Cn2cc(Br)cn2)cc1Cl | inactive
CCOC(=O)CSc1nc(-c2ccccc2)nc2ccccc12 | inactive
COc1ccccc1NC(=O)Cn1c(=O)n(CCc2c[nH]c3ccccc23)c(=O)c2cccnc21 | inactive
c1ccc(N2CCN(c3nc4ccccc4[nH]3)CC2)nc1 | inactive
C=CCOc1ccc(-c2n[nH]c(=S)o2)cc1 | inactive
C=CC1=C(C(=O)O)N2C(=O)[C@@H](NC(=O)/C(=N\O)c3csc(N)n3)[C@H]2SC1 (stereo in doubt) | inactive
COc1ccc(/C=N/NC(=O)c2cccnc2)cc1 | inactive
Cc1ccc2cc(-c3noc(C4CCCO4)n3)c(=O)[nH]c2c1 (stereo unspecified) | inactive
CCOc1ccc(NC(N)=O)cc1 | inactive
Clc1ccc(OCc2nn3c(C4CCCCC4)nnc3s2)c(Cl)c1 | inactive
COc1ccccc1CNC(=O)COC(=O)CCC(=O)c1cccs1 | inactive
O=c1c2ccccc2ncn1Cc1ccc(Cl)cc1 | inactive

SMILES | outcome
COc1nc(N(C#N)CC(N)=O)nc(N2CCCC2)n1 | inactive
Cc1ccc(-c2c(C)n([O-])c3c([n+]2=O)CCCC3)o1 | inactive
O=S(=O)(c1ccccc1)c1nc(-c2cccs2)oc1NCC1CCCO1 (stereo unspecified) | inactive
C#CCOCCOCCOCCNc1nc(N2CCN(C(=O)C(Cc3cc4ccccc4[nH]3)n3cc(C(N)C(C)CC)nn3)CC2)nc(N2CCN(C(=O)C(Cc3cc4ccccc4[nH]3)n3cc(C(N)C(C)CC)nn3)CC2)n1 (stereo unspecified) | inactive
CC[C@H]1OC(=O)[C@H](C)[C@@H](O[C@H]2C[C@@](C)(OC)[C@@H](O)[C@H](C)O2)[C@H](C)[C@@H](O[C@@H]2O[C@H](C)C[C@H](N(C)C)[C@H]2O)[C@](C)(OC)C[C@@H](C)C(=O)[C@H](C)[C@@H](O)[C@]1(C)O | inactive
CCOC(=O)Cc1[nH]nc2c1C(c1ccoc1)C(C#N)=C(N)O2 (stereo unspecified) | inactive
O/N=C/c1ccc(OCc2ccccc2)c(Cl)c1 | inactive
C#CCOCCOCCOCCNc1nc(N2CCN(C(=O)[C@H](Cc3ccc(O)cc3)n3cc([C@@H](N)CC(C)C)nn3)CC2)nc(N2CCN(C(=O)[C@H](Cc3cc4ccccc4[nH]3)n3cc([C@@H](N)CC(C)C)nn3)CC2)n1 | inactive
Cc1ncc([N+](=O)[O-])n1CC(=O)NC1CCCC1 | inactive
Cc1ccc(N(C(=O)c2sc(C)nc2C)C(C(=O)NCc2ccco2)c2ccccc2)cc1 (stereo unspecified) | inactive
CCOC(=O)c1ccc(CNCc2ccc(Br)cc2)cc1 | inactive
Cc1cc(C)cc(NC(=O)C(Sc2nnc(C)c(=O)[nH]2)c2ccccc2)c1 (stereo unspecified) | inactive
Nc1ccc(S(=O)(=O)Nc2nccs2)cc1 | inactive
CC(C)c1cc(C(=O)Nc2ccc3c(c2)OCO3)no1 | inactive
CC1Cc2ccccc2N1C(=O)CN1C(=O)C(=O)N(Cc2ccccc2)C1=O (stereo unspecified) | inactive
